From PubChem BioAssay
Compounds with a hit are over-represented: about 5.9% of the library has one in this group of screens.
rTrxR1 inhibitor: blocks rat thioredoxin reductase 1; 390,000 tested, 1% active; Potency, µM (titrated, usually from 114 µM), for inactives: top-dose activity change, negative = inhibition, hits mostly inhibitors; recombinant rTrxR1, NADPH fluorescence consumption, selenite substrate; O89049; further: potency means the concentration at half of the fitted maximal effect; nearly all actives have a fitted effect of over 65% in size
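Rat TrxR1 (90 nM in the dispensed reagent) was pre-reduced with 400 uM NADPH for 5 min at room temperature, then incubated with compound for 15 min. After 400 uM selenite was added, NADPH fluorescence (Ex 340/Em 450 nm) was followed for 8 min.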
FBPA coupling cs: coupling enzyme interference in Giardia aldolase counter-screen; coupling enzyme system counterscreen, AmpLite Red fluorescence; activity change, negative = inhibition, % at 58.2 µM, hits read low; AID 2472; 290,000 tested, 0.67% active; in the data active means activity change below about -30%
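Activity here indicates interference with the coupling reaction, not aldolase inhibition. Compounds at 57.5 uM final met coupling enzymes for 10 min at RT; substrate and AmpLite Red detection followed, with a 525/598 nm fluorescence read after 20 min.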
GALK inh: inhibitors of human galactokinase; P51570; Purified GALK, Kinase-Glo residual ATP luminescence; Potency, µM (series often up to 57.5 µM), for the others: top-dose activity change, negative = inhibition, most hits filed as inhibitors; 270,000 tested, 0.007% active; further: potency means the concentration at half of the fitted maximal effect
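ATP-depletion format; final 35 uM ATP, 100 uM D-galactose, 5 nM enzyme; pH 8.0 HEPES/Mg2+ buffer; 60 min RT; luminescence read 10 min after detection reagent.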
TrxR1 substrate: is turned over as a substrate by rat TrxR1; O89049; purified TrxR1 substrate turnover, NADPH consumption readout; Potency, µM (titrated, usually from 114 µM), for inactives: at the highest dose activity change, negative = substrate turnover; 390,000 tested, 0.01% active; AID 588456; further: potency means the concentration at half of the fitted maximal effect; nearly all actives have a fitted effect of over 50% in size
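Rat TrxR1, dispensed at 90 nM, was prereduced with 400 uM NADPH (final) for 5 min at ~22 deg C, then incubated with compound 15 min before 400 uM selenite. A first-read NADPH fluorescence drop versus no-compound background flagged substrates.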
RORgamma inh: inhibitors of mouse ROR gamma transcriptional activity | Drosophila S2 Gal4-RORgamma UAS-luciferase reporter, 20 h | Potency, µM (series often up to 53.6 µM), for the others: at the top dose activity change, negative = inhibition, actives largely listed as inhibitors | 310,000 tested, 5.4% active; further: potency means the concentration at half of the fitted maximal effect; nearly all actives have a fitted effect of over 60% in size
Target sequence (P51450 whole entry, looked up, the tested form may be a part): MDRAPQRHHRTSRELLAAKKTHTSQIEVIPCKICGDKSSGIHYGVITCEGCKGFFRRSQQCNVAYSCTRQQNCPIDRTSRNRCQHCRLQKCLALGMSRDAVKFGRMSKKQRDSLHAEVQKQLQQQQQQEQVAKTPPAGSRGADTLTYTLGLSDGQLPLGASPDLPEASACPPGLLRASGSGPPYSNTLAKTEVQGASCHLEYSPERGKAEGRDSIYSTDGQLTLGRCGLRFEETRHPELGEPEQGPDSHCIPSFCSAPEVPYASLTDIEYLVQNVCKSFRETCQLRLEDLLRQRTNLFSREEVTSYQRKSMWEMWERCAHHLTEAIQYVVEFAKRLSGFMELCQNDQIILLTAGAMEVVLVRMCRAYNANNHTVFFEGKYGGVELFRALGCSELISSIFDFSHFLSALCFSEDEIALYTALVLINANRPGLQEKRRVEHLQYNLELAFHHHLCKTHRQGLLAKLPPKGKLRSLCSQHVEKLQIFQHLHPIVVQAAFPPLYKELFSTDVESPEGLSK
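Schneider cells (Drosophila), stable Gal4 DBD–ROR gamma + UAS-luc; 1 hr cmpd preincubation; Cu2+ induction 700 uM final; 20 hr ambient; luminescence.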
Gal4-VP16 FLuc: Gal4-VP16 reporter inhibition counter-screen; Drosophila S2 Gal4-VP16 UAS-luciferase, luminescence, 20 h; Potency, µM (highest dose often 53.6 µM), for inactives: at the highest dose activity, negative = inhibition, most hits filed as inhibitors; 310,000 tested, 3.5% active; AID 2546;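 further: Gal4-VP16 expression switched on by copper sulfate through the metallothionein promoter; potency means the concentration at half of the fitted maximal effect; nearly all actives have a fitted effect of over 50% in size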
Numbers without * were called inactive; ? = inconclusive; / = no result shown; ! = a repeat was not active; [ ] = dose if it differs, or a comment. Unless noted, the call rests on the fitted dose curve; in most records, active means well fitted curve in the direction sought with a large enough effect; inconclusive means small, poorly fitted or top-dose-only effect, or another doubt; inactive means no such curve, though single readings can be large; an effect the other way counts as inactive or inconclusive. On the % scale 0 is the no-effect control and ±100 the full control effect.

SMILES	rTrxR1 inhibitor	FBPA coupling cs	GALK inh	TrxR1 substrate	RORgamma inh	Gal4-VP16 FLuc
Cc1ccccc1N(CC(=O)NCc1ccc2c(c1)OCO2)C(=O)C1CSC(=O)C1 (stereo not drawn)	15.1%[57.1 µM]	0.5	0.8%	-6.4%[57.1 µM]	4.0%	-2.2%
NC(=O)c1ccc(-c2ncc(-c3ccccc3)o2)cc1	0.5%	0.3	-0.4%	469.5%	1.78µM*	11.2µM*
CCOC(=O)N1CCN(C(=O)c2ccc3c(=O)n(Cc4ccccc4)c(=S)[nH]c3c2)CC1	-4.1%	-1.4	-5.4%	-7.4%	12.6µM*	?
CC(=O)c1cccc(Nc2ncnc3c2cnn3C)c1	18.6%[57.1 µM]	/	/	0.4%[57.1 µM]	/	/
O=C(O)C/C(=C\c1cccc(NC(=O)c2ccccc2Cl)c1)c1nc2ccccc2s1	22.5%[57.1 µM]	21.0	-0.3%	-5.1%[57.1 µM]	-37.1%	5.7%
O=C(CCCSc1ccccc1)Nc1nc(-c2ccco2)c(-c2ccco2)s1	?	-0.1	-0.1%	-1.6%	-27.1%	?
COc1ccc(CN=C2NN=C(c3ccccc3)CS2)cc1	-14.3%	-2.4	-2.5%	-5.5%	2µM*	-2.2%
O/N=C(/CBr)c1ccc2ccccc2c1	25.1µM*	/	/	11.1%[0.0914 µM]	/	/
Cc1ccc(C(=O)CC(=O)COc2ccc(Cl)cc2C)cc1	13.7%[57.1 µM]	-0.1	1.1%	8.2%[57.1 µM]	10µM*	4.47µM*
CCCn1c(O)c(CN2CCCCC2)c(C)c(C#N)c1=O	-21.0%	-39.7*	8.3%	8.6%	-0.7%	-0.6%
Cc1ccc(NC(=O)CN(c2ccccc2)S(=O)(=O)N(C)C)cc1Cl	25.3%	/	/	-6.1%	/	/
O=c1c2c(-c3ccccc3)csc2nc2c3ccccc3c(NCCN3CCOCC3)nn12	62.7%	-0.8	-0.7%	57.7%	1.58µM*	3.16µM*
CC(C)C(=O)NC1CC(=O)N(c2ccc3c(c2)OCCO3)C1 (stereo not drawn)	14.2%[57.1 µM]	/	/	10.5%[57.1 µM]	/	/
CN1CCN(C(c2ccc(F)cc2)c2ccc3cccnc3c2O)CC1 (stereo not drawn)	22.8%	/	/	0.5%	/	/
COc1ccc(NC(=O)CN(C)C(=O)c2cn(-c3ccccc3)nc2-c2cccs2)cc1	9.3%	/	/	-6.0%	/	/
Cc1cccc(/C=C/c2cccs2)n1	-7.2%	/	/	0.8%	/	/
NNC(=O)c1cc(-c2cccs2)nc2ccccc12	42.2%	0.9	-2.5%	128.2%	20µM*	-26.8%
O=C(N/N=C/c1ccc[nH]1)c1sc2ccccc2c1Cl	9.7%	-1.0	-12.6%	7.2%	0.316µM*	0.562µM*
CC(=O)Nc1nnc(-c2ccc3c(c2)CCCC3)o1	39.2%	-0.3	1.5%	3.9%	7.08µM*	3.55µM*
CCOc1ccccc1C(=O)Nc1c[nH]c(=O)[nH]c1=O	2.7%	-32.7*	-1.5%	-2.3%	30.8%	0.6%
Cc1cc(C)n2nc(-c3ccc(Cl)cc3)cc2n1	12.4%	-1.9	1.7%	18.4%	3.1%	5.2%
Cc1ccc(/C=N/NC(=O)c2cccnc2)o1	-15.8%	-0.1	-0.3%	-9.1%	-27.1%	-9.6%
Cc1cccc(C)c1OCc1n[nH]c(=S)n1-c1ccccc1	-15.7%	5.5	-1.2%	2.3%	1.26µM*	?
CCOC(=O)c1cnc2c(F)ccc(F)c2c1Sc1ccccc1	56.2µM*	0.3	2.6%	-10.5%	?	-6.3%
COCCCNC(=O)c1ccccc1C(F)(F)F	24.3%	6.7	0.4%	2.8%	13.3%	-3.7%
SMILES	rTrxR1 inhibitor	FBPA coupling cs	GALK inh	TrxR1 substrate	RORgamma inh	Gal4-VP16 FLuc
CNc1nc2ccccc2n1/N=C/c1cccc(OC)c1OC	4.4%	/	-2.4%	-1.4%	12.6µM*	-22.2%
COc1ccc(CC(=O)NNC(=O)COc2ccc(Br)cc2C)cc1OC	6.4%	2.3	/	0.4%	0.1%	-2.2%
CCc1nnc(NC(=O)C2c3ccccc3Oc3ccccc32)s1	5.4%[57.1 µM]	1.6	-2.0%	-8.6%[57.1 µM]	11.2µM*	?
CCOC(=O)c1c(-c2ccc(C)o2)csc1NC(=S)NC(=O)c1ccccc1Br	-6.9%	-0.8	-1.1%	0.2%	7.94µM*	10µM*
CCn1c(CNC(=O)c2ccc(OC)c(OC)c2)nnc1SCC(=O)Nc1ccc(OC)cc1	-6.7%	5.8	/	-6.6%	4.1%	-12.8%
CC12CN3CC(C)(CN(C1)C3c1ccc3ccccc3c1O)C2=O (stereo not drawn)	-6.5%	-47.9*	2.2%	-6.6%	?	-3.9%
COc1ccccc1-n1cc(-c2ccccc2)c2c(=S)nc[nH]c21	22.8%	-0.6	-3.8%	1.5%	1µM*	1µM*
Cc1cccnc1Nc1nc(-c2ccccc2)cs1	9.4%	-2.8	-2.6%	1.9%	/	/
[O-]/C(=C(\C(=S)Nc1cccc2ccccc12)[n+]1ccccc1)c1ccc(Cl)s1	0.3%	-39.5*	-2.1%	4.6%[11.4 µM]	20µM*	?
NS(=O)(=O)c1ccc(CCNS(=O)(=O)c2cccc(C(=O)O)c2)cc1	20.8%	8.4	-0.8%	9.2%	-3.5%	-4.0%
NS(=O)(=O)c1ccc(NC(=S)N2CCc3ccccc32)cc1	0.1%	/	3.1%	-1.4%	8.4%	4.8%
CC1Cc2ccccc2N1C(=S)Nc1cccc(S(=O)(=O)N(C)C)c1 (stereo not drawn)	-6.1%	-9.0	13.6%	-1.3%	?	3.4%
CC(Cc1cccs1)NC(=S)Nc1ccccc1 (stereo not drawn)	-7.5%	-2.7	0.7%	-6.3%	4.47µM*	7.08µM*
CC(C)n1nc(C(=O)NNC(=O)c2ccncc2)c2ccccc2c1=O	9.3%	/	/	-3.5%	/	/
Cc1ccc(S(=O)(=O)NCC23C=CC(O2)C2C(=O)N(c4ccccc4)C(=O)C23)cc1 (stereo not drawn)	2.82µM*	-2.4	-3.9%	-0.5%	8.91µM*	?
C/C(=N\NC(=O)C1COc2ccccc2O1)c1ccccn1 (stereo not drawn)	-4.3%	-1.2	-0.4%	-3.4%	1.78µM*	2.82µM*
COc1ccc2oc(=O)c(C(=O)Nc3ccccc3C)cc2c1	-12.2%	0.2	-1.9%	-7.8%	0.891µM*	?
O=C(CCl)N(c1ccccc1)c1c[nH]c2ccccc12	2.24µM*	2.5	-11.1%	2.4%	14.1µM*	?
CC(Sc1nc(N)c(NC(=O)c2ccc(Br)o2)c(=O)[nH]1)C(=O)O (stereo not drawn)	-6.5%	/	-3.3%	-7.2%	-25.6%	-8.0%
C/C(=N\Nc1ccc(S(N)(=O)=O)cc1[N+](=O)[O-])c1ccc2c(c1)OCO2	28.5%[57.1 µM]	2.0	7.7%	4.3%[57.1 µM]	?	11.2µM*
O=C(Nc1ccc(Cl)cc1)N(CCCN1CCOCC1)Cc1cccs1	12.6%	4.2	0.6%	-0.6%	18.3%	4.4%
Cc1cc(C(=O)N/N=C/c2ccccn2)n[nH]1	-5.3%	1.7	2.7%	-4.1%	-23.2%	6.7%
COc1cccc(-c2nn(C)c3sc(C(=O)NCc4ccc(OC)cc4OC)cc23)c1	45.2%	/	/	25.2%	/	/
